Compound activity deposited in PubChem BioAssay by National Center for Advancing Translational Sciences (NCATS).
Rows were chosen to be rich in hits. Some 0.92% of all compounds tested hit in one or more screens of this group.
L3MBTL1 inh – blocks human L3MBTL1. Potency, µM (series often up to 57.1 µM), for inactives: at the top dose activity, negative = inhibition, hits mostly inhibitors. AID 485360. AlphaScreen L3MBTL1–H3K9me1 peptide binding. 0.66% of 230,000 active; note: nearly all actives have a fitted effect of over 60% in size
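L3MBTL1 50 nM + b-AHA-H3(1-15)K9me1 75 nM, 30 min RT; compound added, 30 min RT; streptavidin donor/Ni-chelate acceptor beads 10 ug/mL each final, 30 min RT dark; AlphaScreen read.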
APEX1 inh – APE1 (human) endonuclease inhibition. AID 2517. Potency, µM (top dose mostly 65.8 µM), for the others: at the top dose activity change, negative = inhibition, hits mostly inhibitors. P27695. recombinant APE1, TAMRA/BHQ-2 abasic DNA cleavage fluorescence. 0.35% of 350,000 active;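 note: plate controls were vehicle for no effect and reference inhibitor for full effect; nearly all actives have a fitted effect of over 55% in size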
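Incision of a quenched TAMRA/BHQ-2 THF abasic-site duplex (50 nM) by 0.75 nM APE1, after 15 min compound preincubation, measured as fluorescence increase over three 60 s reads. Values normalized to buffer, DMSO and NSC13755 control wells.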
WRN helicase inh – inhibitors of human WRN helicase; Q14191; WRN helicase unwinding, fluorescent forked duplex, kinetic; Potency, µM (series often up to 114 µM), for inactives: at the top dose activity change, negative = inhibition, hits mostly inhibitors; 0.46% of 360,000 active; note: nearly all actives have a fitted effect of over 55% in size
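WRN at 20 nM final preincubated with compound 15 min at room temperature; reaction started with 100 nM fluorophore/quencher forked duplex oligonucleotide and 2 mM ATP final. Unwinding followed kinetically by red fluorescence (ex 525, em 598 nm).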
BLM helicase inh – blocks DNA unwinding by human BLM helicase; P54132; recombinant BLM DNA unwinding, fluorescence dequenching; Potency, µM (doses to about 56.1 µM), for inactives: at the top dose activity change, negative = inhibition, usual class: inhibitors; 0.2% of 350,000 active;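 note: plate controls were vehicle for no effect and no enzyme for full effect; nearly all actives have a fitted effect of over 35% in size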
RECQ1 inh – RECQ1 (human) helicase inhibition; P46063; RECQ1 DNA unwinding, red fluorescence kinetic read; Potency, µM (series often up to 57.3 µM), for the others: top-dose activity, negative = inhibition, usual class: inhibitors; 0.54% of 240,000 active;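 note: plate controls were vehicle for no effect and no enzyme for full effect; nearly all actives have a fitted effect of over 30% in size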
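50 nM RECQ1T1 preincubated 15 min with compound in Tris pH 8.0 buffer with MgCl2, DTT, Tween-20 and 2.5 ug/ml poly(dI-dC); started with 200 nM TAMRA/BHQ-2 forked duplex and 2 mM ATP. Unwinding read as fluorescence (525/598 nm), two reads 2 h apart.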
An asterisk follows results filed as active; ! = not active in a repeat; [ ] = remark or other dose. Calls come from the whole dose curve; as a rule, active = well fitted curve in the direction sought with a large enough effect; inconclusive = small, poorly fitted or top-dose-only effect, or another doubt; inactive = no such curve, though single readings can be large; an effect the other way counts as inactive or inconclusive. Unless noted, % is set by controls: 0 for no effect and ±100 for the full control effect; potency is the fitted concentration of half-maximal effect.

O=C(Nc1ccccc1C(=O)O)c1ccc(NC(=O)c2ccc(Br)o2)cc1 was read as APEX1 inh 13.4%, WRN helicase inh -27.1%[57.1 µM], BLM helicase inh -0.6% and RECQ1 inh -4.6%.
Screening O=C(Nc1ccc(S(=O)(=O)Nc2nccs2)cc1)c1nn(-c2ccc(F)cc2)ccc1=O returned APEX1 inh -37.1%, WRN helicase inh 50.1µM* and BLM helicase inh -27.0%.
`CC(=O)NC(c1ccccc1)c1cc([N+](=O)[O-])c2cccnc2c1O` (stereo unspecified) gave L3MBTL1 inh 7.08µM*, APEX1 inh -4.1%, WRN helicase inh -10.8%, BLM helicase inh -7.7% and RECQ1 inh -2.6%.
For CCOc1ccccc1-c1nnc2n1N=C(c1ccc(OC)cc1)CS2 the results were APEX1 inh -4.5%, BLM helicase inh 2.4% and RECQ1 inh inactive.
Screening CCOc1cc(/C=C2\C(=N)N3N=C(S(C)(=O)=O)SC3=NC2=O)ccc1OCCOc1cccc(OC)c1 returned APEX1 inh inconclusive, WRN helicase inh 56.2µM* and BLM helicase inh -15.8%.
Nc1c2c(=O)oc(-c3ccccc3)cc2nn1-c1ccccc1 was read as L3MBTL1 inh -0.4%, APEX1 inh -6.8%, WRN helicase inh -16.1%, BLM helicase inh -6.6% and RECQ1 inh -7.7%.
Screening Cc1ccc(-c2ccc(/C=C3/NC(=O)NC3=O)o2)cc1[N+](=O)[O-] returned L3MBTL1 inh -4.6%, APEX1 inh -5.0%, WRN helicase inh -28.8%, BLM helicase inh -21.0% and RECQ1 inh 28.2µM*.
O=C(Cn1nnc(-c2cc(C(F)(F)F)cc(C(F)(F)F)c2)n1)NNC(=S)Nc1ccc(Cl)cc1 was read as L3MBTL1 inh -23.4%, APEX1 inh -0.8%, WRN helicase inh -12.2%, BLM helicase inh 17.8µM* and RECQ1 inh 4.8%.
For CC(=O)NC(c1cc(Cl)c2ccccc2c1O)C1CC1 (stereo unspecified) the results were APEX1 inh 40.9%.
For Cc1ccn2cc(-c3ccc(O)c(O)c3)nc2c1 the results were APEX1 inh -15.8%, WRN helicase inh 44.7µM* and BLM helicase inh -19.2%.
For CCCCS(=O)(=O)/C=C\C1C2C=CC(C2)C1S(=O)(=O)CCCC (stereo unspecified) the results were L3MBTL1 inh 3.3%, APEX1 inh -1.3%, WRN helicase inh 9.5%, BLM helicase inh 2.1% and RECQ1 inh 1.1%.
`O=C(Nc1c(C(=O)c2ccc(Cl)cc2)oc2ccccc12)c1cc(=O)c2ccccc2o1` gave BLM helicase inh -1.8%.
Screening Nc1nc(-c2nn(Cc3ccccc3F)c3ncccc23)ncc1C1CC1 returned APEX1 inh 10.2%, BLM helicase inh 3.7% and RECQ1 inh 0.5%.
`CCC(=O)Nc1nc(N)n(-c2ccccc2)n1` gave APEX1 inh -0.7%, WRN helicase inh -2.8%, BLM helicase inh 1.3% and RECQ1 inh inactive.
Screening Oc1ccc(N=Nc2c(O)ccc3ccccc23)cc1 returned L3MBTL1 inh 17.8µM*, APEX1 inh -12.1%, WRN helicase inh -26.5%, BLM helicase inh -21.9% and RECQ1 inh 35.5µM*.
Screening COc1cc(/C=C2/SC(=S)N(CC3CCCO3)C2=O)ccc1O (stereo unspecified) returned L3MBTL1 inh -26.7%, APEX1 inh inconclusive, WRN helicase inh 79.4µM*, BLM helicase inh -18.7% and RECQ1 inh 31.6µM*.
For O=C1OC2(c3cc(Br)c(O)c(Br)c3Oc3c2cc(Br)c(O)c3Br)c2c(Cl)c(Cl)c(Cl)c(Cl)c21 the results were APEX1 inh 4.47µM* and RECQ1 inh 5.01µM*.
For O=c1[nH]c(=O)c2nc(Br)n(C3OC(CO)C(O)C3O)c2[nH]1 (stereo unspecified) the results were APEX1 inh 4.9%, BLM helicase inh 0.2% and RECQ1 inh -0.9%.
`N#Cc1c(-c2ccc(OCCOCCOCCNC(=O)CCCC[C@@H]3SC[C@@H]4NC(=O)N[C@@H]43)cc2)no[n+]1[O-]` gave APEX1 inh -5.8%.
`Cc1ccc(Cn2cnc3c(cnn3C(C)(C)C)c2=O)cc1F` gave APEX1 inh -3.1%.
`CCc1nnc(NC(=O)c2c(-c3ccccc3)noc2C)s1` gave APEX1 inh -6.9%, WRN helicase inh 5.1% and BLM helicase inh -2.4%.
`O=C(COC(=O)c1cc(-c2cccc3ccccc23)nc2ccccc12)NC1CCS(=O)(=O)C1` (stereo unspecified) gave L3MBTL1 inh -3.3%, APEX1 inh -0.3%, WRN helicase inh 79.4µM*, BLM helicase inh -9.2% and RECQ1 inh 3.5%.
`Cc1ccccc1-n1sc2cc(F)ccc2c1=O` gave APEX1 inh 0.0%, WRN helicase inh 14.1µM*, BLM helicase inh 0.5% and RECQ1 inh -2.5%.
Screening COc1ccc(-c2nnc3n2N=C(c2cc(OC)ccc2OC)CS3)c(OC)c1 returned APEX1 inh -3.4%, BLM helicase inh 0.2% and RECQ1 inh inactive.
Screening C#CCSc1nc2sc3c(c2c(=O)n1C)CCC3 returned APEX1 inh 9.47µM*, WRN helicase inh -27.9% and BLM helicase inh 5.6%.
For CC1=CC(=O)c2ccccc2C1=O the results were L3MBTL1 inh -18.4%, APEX1 inh -2.6%, WRN helicase inh 6.9%, BLM helicase inh 17.8µM*! and RECQ1 inh -11.5%.
